High-throughput results as filed in PubChem BioAssay.
Compounds with a hit are over-represented: about 1.9% of the library has one in this group of screens.
Jurkat tox 60K: cytotoxic compounds reducing Jurkat cell viability. Jurkat E6.1 viability, ATP luminescence, 48 h. inhibition, % at 4 µM. 1.2% of 56,000 active. AID 463;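 active = inhibition above the mean inhibition of all tested compounds plus 3 SD, cut at about 28% in these data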
SKBR3 24h inh: SK-BR-3 proliferation inhibitors; SK-BR-3 viability, CellTiter-Glo ATP luminescence, 24 h; hits give low values; viability, % at 10 µM; 0.47% of 41,000 active;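 active = viability at or below the median of all test compounds minus 3 SD, in both replicates if run twice, cut at about 45% in these data; inconclusive = duplicate replicates that disagree with each other; inactive = viability above that cutoff in every replicate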;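 note: 100% = median untreated cell wells and 0% = median positive control drug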
HER2 expr 66K: lowers expression of human Her2 kinase | 0.69% of 65,000 active | SKBR-3 HER2 protein level, AlphaScreen, 18-24 h; hits give low values | P04626 | HER2 level % of control, % at 10 µM;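 active = HER2 level under 5% of the carrier-only control; inconclusive = no clear call, values can overlap the other calls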;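 note: 100% = DMSO carrier and 0% = 500 nM PU-H71 HSP90 inhibitor; lower value means stronger loss of Her2 protein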
Target sequence (P04626 whole entry, looked up): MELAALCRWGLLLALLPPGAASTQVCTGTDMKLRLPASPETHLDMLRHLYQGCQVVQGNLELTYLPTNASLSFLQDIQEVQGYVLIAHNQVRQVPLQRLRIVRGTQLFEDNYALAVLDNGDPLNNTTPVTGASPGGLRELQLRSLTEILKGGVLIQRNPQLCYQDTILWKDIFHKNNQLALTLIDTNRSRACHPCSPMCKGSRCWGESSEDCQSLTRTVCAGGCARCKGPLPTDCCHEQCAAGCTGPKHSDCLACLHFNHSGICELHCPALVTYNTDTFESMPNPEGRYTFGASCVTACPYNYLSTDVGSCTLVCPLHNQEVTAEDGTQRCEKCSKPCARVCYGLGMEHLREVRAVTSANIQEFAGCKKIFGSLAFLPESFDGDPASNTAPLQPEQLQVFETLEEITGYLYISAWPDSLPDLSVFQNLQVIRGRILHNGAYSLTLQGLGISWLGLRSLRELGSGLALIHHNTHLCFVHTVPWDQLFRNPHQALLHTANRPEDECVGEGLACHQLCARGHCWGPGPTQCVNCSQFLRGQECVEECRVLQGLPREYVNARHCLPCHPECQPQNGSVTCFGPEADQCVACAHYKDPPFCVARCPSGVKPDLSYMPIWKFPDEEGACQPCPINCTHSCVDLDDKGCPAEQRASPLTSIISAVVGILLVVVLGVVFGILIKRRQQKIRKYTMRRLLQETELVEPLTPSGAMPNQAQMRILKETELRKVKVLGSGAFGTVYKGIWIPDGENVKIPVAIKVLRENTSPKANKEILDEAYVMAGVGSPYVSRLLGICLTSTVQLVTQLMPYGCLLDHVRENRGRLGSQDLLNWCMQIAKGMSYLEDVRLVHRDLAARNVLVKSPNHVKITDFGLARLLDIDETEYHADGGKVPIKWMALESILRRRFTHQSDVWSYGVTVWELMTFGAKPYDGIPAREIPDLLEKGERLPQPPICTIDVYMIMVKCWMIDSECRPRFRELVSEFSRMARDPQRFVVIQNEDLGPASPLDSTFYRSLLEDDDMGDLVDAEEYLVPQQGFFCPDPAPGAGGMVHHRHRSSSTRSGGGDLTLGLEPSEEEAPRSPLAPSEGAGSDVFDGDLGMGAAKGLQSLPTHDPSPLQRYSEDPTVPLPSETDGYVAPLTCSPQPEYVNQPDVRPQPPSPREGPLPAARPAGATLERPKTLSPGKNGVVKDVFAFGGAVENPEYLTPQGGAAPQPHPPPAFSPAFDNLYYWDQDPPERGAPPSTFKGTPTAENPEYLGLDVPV
Starred values were filed as active, the others as inactive; ? = inconclusive; . = no result shown.

SMILES | Jurkat tox 60K | SKBR3 24h inh | HER2 expr 66K
COc1ccc(C2CC(=O)c3c([nH]c(C(=O)OC(C)C)c3C)C2)cc1OC (stereo unspecified) | . | . | 88
CCCCCOC(=O)c1[nH]c2c(c1C)C(=O)C(C(=O)OC)C(C)C2 (stereo unspecified) | . | . | 93
CCN1c2ccccc2NC2C1C(C(C)=O)C(=O)N2c1ccc(Cl)cc1 (stereo unspecified) | 9 | 67 | 59
Cc1onc(-c2ccccc2)c1C(=O)N1CCCN(C(=O)c2c(-c3ccccc3)noc2C)CC1 | -2 | 80 | 73
COc1ccccc1NC(=O)Cn1nnc(-c2ccccc2NC(=O)c2ccco2)n1 | 4 | 83 | 63
Cc1cnc(C)c(N2CCC(C(=O)NC(C)c3cccs3)CC2)n1 (stereo unspecified) | 10 | . | 111
CCN1c2ccccc2NC2N=C(OC)C(c3ccccc3)C21 (stereo unspecified) | 2 | 36* | 10
Cc1cc(C(=O)N2CCN(c3ncccn3)CC2)c(C)o1 | -8 | 103 | 90
Cc1oc(-c2ccccc2Cl)nc1CSCC(=O)N1CCCC1 | 39* | . | 72
Cc1cc2c(=O)n(CC(=O)N3CCN(c4ccc(F)cc4)CC3)cnc2s1 | -10 | 78 | 92
CC(C)(C)c1ccc(C(=O)NCc2cccnc2)cc1 | 4 | . | 102
C=C(C)Cn1c(-c2ccc(OC)cc2)nc2ccccc21 | . | 95 | -20*
O=C(NCc1ccccc1)N(Cc1nc2ccccc2c(=O)[nH]1)C1CCCC1 | 6 | 83 | 72
CCSc1nnc(NC(=O)Cc2ccc(OC)c(S(=O)(=O)N3CCOCC3)c2)s1 | -4 | . | 78
O=S(=O)(c1ccc(F)cc1)N(CCO)CC(O)Cn1c2ccccc2c2ccccc21 (stereo unspecified) | . | ? | -13*
COc1ccc(C)cc1NC(=O)c1nnn(CCc2ccccc2)c1N | -6 | . | 93
Cc1nnc(NC(=O)C2CCCN(c3ncccn3)C2)s1 (stereo unspecified) | -4 | 98 | 66
CCN(CC(=O)NC1CCCC1)S(=O)(=O)c1ccc(C)cc1 | 0 | . | 75
COC(=O)c1sccc1NC(=O)c1csc(C)c1 | -5 | 76 | 0.2*
Cc1c(C(=O)NCCN2CCOCC2)oc2ccc(S(=O)(=O)N3CCCCCC3)cc12 | . | 70 | -22*
COC(=O)CSCc1nc2ccccc2[nH]c1=O | -2 | . | 80
Cc1ccccc1C1CC(=O)NC2=C1C(=O)CCC2 (stereo unspecified) | -1 | 98 | 101
COC(=O)c1ccc2c(c1)N(Cc1nc(-c3cccc(C)c3)oc1C)C(=O)C1CCCN21 (stereo unspecified) | 1 | . | 79
COc1ccc(CCNC(=O)CN2CCN(c3cccc(Cl)c3)CC2)cc1OC | 1 | . | 74
O=C(Cc1cc(=O)[nH]c(=O)[nH]1)N1CCC(Cc2ccccc2)CC1 | 0 | . | 91
SMILES | Jurkat tox 60K | SKBR3 24h inh | HER2 expr 66K
CCCCOC(=O)c1[nH]c2c(c1C)C(=O)CC(c1cc(OC)c(OC)c(OC)c1)C2 (stereo unspecified) | 46* | . | 80
N=c1c2c(n(Cc3ccccc3)c3c1CCC3)CCC2 | 64* | 88 | 35
C=CCn1c(=O)c2ccccc2n2c(SCc3cc(=O)n4ccsc4n3)nnc12 | 3 | . | -15*
C=C(C)Cn1c(NCCC)nc2c1c(=O)n(C)c(=O)n2C | 4 | . | 88
CCC1C(=O)N=C(SCC(=O)Nc2ccc(C(=O)OC)cc2)NC1=O (stereo unspecified) | 10 | 44* | 85
CC(C)(C)SCCNC(=O)c1ccc(NS(C)(=O)=O)cc1 | -4 | . | 93
CCOC(=O)Cn1c(=O)oc2cc(S(=O)(=O)Nc3ccc(N(CC)CC)cc3C)ccc21 | -4 | . | 18
COc1ccc(C2CC(=O)N3C(=C2C#N)SCC3(O)c2ccccc2)cc1 (stereo unspecified) | 18 | . | 109
Cc1ccc(-n2ncc3c(=O)n(CC(=O)N4CCCc5ccccc54)cnc32)cc1C | 0 | 85 | 68
CC(=O)Nc1ccc(S(=O)(=O)n2nc(C)cc2C)cc1 | 1 | 127 | 76
COC(=O)c1sccc1NC(=O)c1ccc(OC)cc1 | 0 | 91 | 67
Cc1c(C(=O)O)[nH]c2c1C(=O)CC(c1ccccc1)C2 (stereo unspecified) | . | . | 112
Cc1ccc(-c2nc(CSCC(=O)N3CCOCC3)c(C)o2)cc1 | 6 | . | 111
CCOC(=O)c1sc2ncnc(N3CCN(C(=O)OCC)CC3)c2c1C | -1 | 42* | 140
COCCOC(=O)c1[nH]c2c(c1C)C(=O)CC(c1ccco1)C2 (stereo unspecified) | 92* | . | 55
CCN(CC)S(=O)(=O)c1ccc2nc(NC(=O)c3cccs3)sc2c1 | 2 | 87 | 98
CCn1cc(C(=O)NCCC2=CCCCC2)c(=O)c2cc(S(=O)(=O)N(C)C)ccc21 | 1 | . | 60
Cc1cccc(N2CCN(C(=O)C3CCN(c4nnc(-n5cccc5)s4)CC3)CC2C)c1 (stereo unspecified) | 9 | . | 90
COc1cc2[nH]c(=O)n(CCC(=O)N3CCN(c4cccc(C)c4C)CC3)c(=O)c2cc1OC | . | 4.9* | -23*
CN(C)c1ccc(C(c2nnnn2C2CCCCC2)N2CCN(C(=O)c3ccco3)CC2)cc1 (stereo unspecified) | -3 | 95 | 81
CC1(C)CCCC2=C1CC1C(=O)N(Cc3cccnc3)C(=O)C1C2 (stereo unspecified) | 0 | 110 | -22*
Cn1cc(C(=O)NCCc2ccccc2)c(=O)c2cc(S(=O)(=O)N3CCOCC3)ccc21 | -6 | . | 89
CCN(C(=O)c1ccc(C(C)(C)C)cc1)c1nnc(Cn2nnc3ccccc32)s1 | 101* | 128 | 64
CCOc1ncccc1C(=O)OCC(=O)N1CC(=O)Nc2ccccc21 | -7 | . | 91
CS(=O)(=O)N(CC(=O)N1CCN(c2ccccc2F)CC1)c1cccc(C(F)(F)F)c1 | 4 | . | 94
SMILES | Jurkat tox 60K | SKBR3 24h inh | HER2 expr 66K
O=C(Nc1ccc(F)cc1F)NC1CC(=O)N(Cc2ccccc2)C1 (stereo unspecified) | 0 | . | 85
COc1cc(C(=O)N2CCC(c3nc(-c4cccnc4)no3)CC2)cc(OC)c1OC | -2 | 104 | 120
Cc1cccn2c(=O)c3cc(C(=O)N4CCc5ccccc5C4)n(C)c3nc12 | -2 | 71 | 82
COc1ccc(Nc2ccc3c(c2)=NC2(CCCCC2)[N+]=3[O-])cc1 | . | 3.2* | -56*
COc1ccc(-n2c(Cn3c(=O)sc4ccccc43)nnc2SCC(=O)N2CCOCC2)cc1 | -3 | . | -17*
O=C1CN(C(=O)COc2ccccc2)CCN1 | -7 | . | 105
CN1CCN(Cc2cc(COCc3ccccc3)c3cccnc3c2O)CC1 | 36* | . | 103
Fc1cccc(Cl)c1CSc1nnc(COc2cccc3cccnc23)o1 | . | . | 88
N#CC1=C(N)Oc2cc(N)ccc2C1C1CCCCC1 (stereo unspecified) | 84* | 91 | 60
Brc1ccc(C2=Nn3c(nnc3-c3n[nH]c4c3CCC4)SC2)cc1 | 79* | 82 | 81
COc1ccc(NC(=O)C2CCCCN2CC(=O)OCc2ccccc2)cc1OC (stereo unspecified) | -5 | . | 143
CC(C)=CCSc1nnc([C@@H](NC(=O)OC(C)(C)C)C(C)C)o1 | 2 | 93 | 94
CCOC(=O)c1c(C)oc2c1c(C(c1ccncc1)N1CCOCC1)c(O)c1ccccc12 (stereo unspecified) | -5 | . | -12*
Cc1cc(NC(=O)CSc2nc(-c3cccs3)cc(C(F)(F)F)n2)no1 | 74* | 92 | 67
